Results reported in PubChem BioAssay AID1259349 (Broad Institute, 2017).
Hit rate of the full screen: of about 17,000 compounds, about 1,100 (6.5%) were called active.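 Rule for the calls: active = z-score of -3 or lower, meaning strong loss of probe binding signal; inactive = the rest.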 The entries come from a sample that favours actives as a whole.

These compounds were tested against Insulin-degrading enzyme (Homo sapiens) (UniProt P14735) (assay: exo-site inhibitors of human IDE, primary screen, biochemical, fluorescence anisotropy, probe displacement (AID 1259349;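 note: His-tagged human IDE residues 42-1019 made in E. coli with 30 nM FL-6b probe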)). Conditions: purified IDE, FL-6b probe fluorescence polarization; at 20 µM; stronger effect = lower value.
Sequence of Insulin-degrading enzyme (Homo sapiens) (P14735 42-1019 limits assumed): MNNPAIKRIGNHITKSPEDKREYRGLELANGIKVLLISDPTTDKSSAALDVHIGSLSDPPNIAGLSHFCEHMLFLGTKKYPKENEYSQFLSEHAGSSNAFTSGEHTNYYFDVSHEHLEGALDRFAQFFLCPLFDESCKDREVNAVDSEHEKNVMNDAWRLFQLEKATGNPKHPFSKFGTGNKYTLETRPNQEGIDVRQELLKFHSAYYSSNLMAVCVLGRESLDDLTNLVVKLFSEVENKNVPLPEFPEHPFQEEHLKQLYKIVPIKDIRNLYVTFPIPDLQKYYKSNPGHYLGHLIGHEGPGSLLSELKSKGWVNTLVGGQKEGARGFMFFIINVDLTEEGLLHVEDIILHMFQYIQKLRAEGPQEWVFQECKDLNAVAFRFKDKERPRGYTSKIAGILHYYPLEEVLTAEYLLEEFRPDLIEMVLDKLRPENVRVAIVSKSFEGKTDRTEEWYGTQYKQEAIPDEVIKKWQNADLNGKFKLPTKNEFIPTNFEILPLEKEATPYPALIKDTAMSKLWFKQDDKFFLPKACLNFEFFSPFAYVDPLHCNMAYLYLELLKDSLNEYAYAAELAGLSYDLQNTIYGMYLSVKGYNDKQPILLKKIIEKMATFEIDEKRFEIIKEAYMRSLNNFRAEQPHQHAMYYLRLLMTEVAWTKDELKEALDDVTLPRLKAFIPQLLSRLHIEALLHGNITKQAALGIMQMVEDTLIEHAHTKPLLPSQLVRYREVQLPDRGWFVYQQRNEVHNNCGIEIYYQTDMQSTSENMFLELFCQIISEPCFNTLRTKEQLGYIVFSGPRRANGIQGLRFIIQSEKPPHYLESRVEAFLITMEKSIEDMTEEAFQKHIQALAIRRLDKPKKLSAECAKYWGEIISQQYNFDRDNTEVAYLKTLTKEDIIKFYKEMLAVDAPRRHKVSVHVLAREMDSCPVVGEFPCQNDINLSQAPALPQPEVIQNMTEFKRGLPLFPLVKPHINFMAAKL

SMILES	z-score
O=C(Cc1ccccn1)N1CCCCN2[C@@H](CO)[C@@H](c3ccc(C#Cc4ccccc4)cc3)[C@@H]2C1	-6.91 (active)
O=C(Cc1ccccc1)N1CCCCN2[C@H](CO)[C@H](c3ccc(C#Cc4ccccc4)cc3)[C@H]2C1	-1.93 (inactive)
COC(=O)[C@@H]1[C@@H](CO)[C@@H]2Cn3c(ccc(-c4cccc(C(=O)N(C)C)c4)c3=O)[C@H]1N2C(=O)NC(C)C	-0.64 (inactive)
O=C(Cc1ccncc1)N1CCCCN2[C@@H](CO)[C@H](c3ccc(C#CC4(O)CCCC4)cc3)[C@@H]2C1	1.31 (inactive)
O=C(Cc1ccccn1)N1CCCCN2[C@H](C1)[C@H](c1ccc(-c3ccccc3F)cc1)[C@@H]2CO	-1.94 (inactive)
